Assay results reported in PubChem BioAssay.
Calls of active or inactive are those of the source.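 The calls were made as follows, unless noted: active = NADPH fluorescence slope more negative than the mean of all samples by about 3 SD, 99.7% confidence; inactive = the rest.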

What was measured:
[1] = inhibitors of TNFa-induced NFkB p65 translocation, primary screen, imaging, HUVEC, MLSMR starter and 10KST1 sets (AID 438;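 active = inhibition above 20% together with a positive visual image hit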;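 also: compound added about 3h40 before a 20 min TNFalpha stimulation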;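 as to inhibition: signal is the nuclear over cytoplasmic p65 intensity ratio per well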); conditions: HUVEC TNFa-induced p65 nuclear translocation; cell count: measured here: nuclei count (cytotoxicity indicator), at 2.08 µM; inhibition: at 2 µM, stronger effect = higher value, 0% TNFa-plus-vehicle, 100% no-TNFa wells
[2] = reduction of polyQ htt aggregates in cells – imaging, exon1htt(103Q)mCFP cells, high-content imaging, primary screen (AID 483;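 active = visual image review flags a hit and inhibition of aggregation exceeds 20%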;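 also: compound exposure lasted 3 days before fixation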;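 as to nuclei count: percent of the per-plate median nuclei count of sample wells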); conditions: exon1htt(103Q)mCFP cell line, aggregate imaging, at 2 µM; inhibition of aggregation: stronger effect = higher value; nuclei count: measured here: cell count, toxicity
[3] = endothelial E-selectin expression blockers – imaging, HUVEC, immunofluorescence, MLSMR starter and 10KST1 sets, primary screen (AID 487;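 active = visually confirmed hit in the image check and inhibition above 20%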;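 as to inhibition: signal is fraction of cell area covered by stained E-selectin grains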;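 as to nuclei count: 100% = median nuclei count of all wells on the same plate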); conditions: HUVEC TNFalpha-induced E-selectin immunofluorescence imaging, at 2 µM; inhibition: stronger effect = higher value; nuclei count: measured here: cell number, toxicity
[4] = molecular target: Voltage-gated potassium channel subunit beta-2 (Rattus norvegicus) (UniProt P62483); experiment: inhibitors of rat Kvbeta2 reductase activity – biochemical, NADPH fluorescence, primary screen (AID 622;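 active = fluorescence slope higher than the sample average by over 3 SD, cut at about -0.22 in these data, passing the limit was not always enough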;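 also: slope of raw intensity against log time taken from 70 to 1610 s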); conditions: recombinant KvBeta, 4-cyanobenzaldehyde reduction, at 10 µM, stronger effect = higher value
[5] = molecular target: Voltage-gated potassium channel subunit beta-2 (Rattus norvegicus) (UniProt P62483); experiment: enhancers of rat Kvbeta2 NADPH turnover – biochemical, NADPH fluorescence, primary screen (AID 623); conditions: Recombinant KvBeta, NADPH fluorescence decrease slope, 10 min; at 10 µM; stronger effect = lower value;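 also: fluorescence intensity change per second fitted from 20 to 320 s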
[6] = molecular target: Alpha-2C adrenergic receptor (Homo sapiens) (UniProt P18825); experiment: compounds altering alpha2C-coupled GIRK flux – cell-based, HEK293 alpha2C/GIRK1/2, thallium flux, primary screen (AID 624;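 active = fluorescence slope after compound addition differing from the mean of all screened samples at 99.7% confidence, in either direction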;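 also: slope of fluorescence ratio to pre-addition baseline per second over 15 to 24 s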); conditions: thallium flux BTC fluorescence, at 10 µM, actives lie on both sides
[7] = blockers of RIG-like receptor reporter activation – cell-based, Sendai virus stimulus, luciferase, 10K MLSCN set, TLR/RLR signaling modifier project, primary screen (AID 602276;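 active = inhibition at or above 50% at 10 µM; inactive = inhibition below 50%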;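 also: firefly luciferase from ISG56 promoter only with Renilla not read in this screen; 0% = Sendai virus plus DMSO and 100% = medium plus DMSO without virus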); conditions: HEK293 RL24 IRF3 luciferase reporter, at 10 µM, stronger effect = higher value
[8] = TLR3 IRF3 reporter activation blockers – cell-based, poly I:C stimulus, luciferase, 10K MLSCN set, primary screen (AID 602277;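 active = inhibition of the reporter signal at or above 50%; inactive = inhibition below 50%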); conditions: HEK293-TLR3 RL24 IRF3 luciferase reporter, at 10 µM, stronger effect = higher value

Voltage-gated potassium channel subunit beta-2 (Rattus norvegicus), sequence (P62483 whole entry, looked up): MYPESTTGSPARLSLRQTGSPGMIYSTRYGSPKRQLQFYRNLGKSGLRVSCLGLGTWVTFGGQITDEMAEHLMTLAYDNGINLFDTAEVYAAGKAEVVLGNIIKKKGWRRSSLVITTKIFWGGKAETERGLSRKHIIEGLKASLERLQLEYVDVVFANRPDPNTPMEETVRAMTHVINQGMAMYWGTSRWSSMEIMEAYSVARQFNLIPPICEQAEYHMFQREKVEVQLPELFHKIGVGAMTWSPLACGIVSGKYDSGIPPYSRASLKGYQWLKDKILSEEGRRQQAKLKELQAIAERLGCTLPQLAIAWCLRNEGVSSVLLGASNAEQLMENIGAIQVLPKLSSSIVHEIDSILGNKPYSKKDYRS
Alpha-2C adrenergic receptor (Homo sapiens), sequence (P18825 whole entry, looked up): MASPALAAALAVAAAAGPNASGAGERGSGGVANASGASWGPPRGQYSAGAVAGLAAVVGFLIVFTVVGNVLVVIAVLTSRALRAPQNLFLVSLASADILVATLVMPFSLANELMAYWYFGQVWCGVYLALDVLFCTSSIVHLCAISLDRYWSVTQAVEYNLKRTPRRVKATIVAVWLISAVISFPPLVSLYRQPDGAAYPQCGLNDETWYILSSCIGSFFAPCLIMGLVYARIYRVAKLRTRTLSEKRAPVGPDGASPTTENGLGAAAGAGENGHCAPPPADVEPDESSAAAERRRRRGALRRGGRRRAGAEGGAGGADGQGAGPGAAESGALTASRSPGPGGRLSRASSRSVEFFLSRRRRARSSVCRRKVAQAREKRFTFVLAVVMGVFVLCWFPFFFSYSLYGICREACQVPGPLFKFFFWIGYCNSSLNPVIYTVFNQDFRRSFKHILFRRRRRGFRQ

| SMILES | cell count [1] | inhibition [1] | inhibition of aggregation [2] | nuclei count [2] | inhibition [3] | nuclei count [3] | fluorescence slope [4] | NADPH fluorescence slope [5] | slope [6] | inhibition [7] | inhibition [8] |
| --- | --- | --- | --- | --- | --- | --- | --- | --- | --- | --- | --- |
| CCOC(=O)c1cnc2c(OC)cccc2c1N1CCN(c2ccc(OC)cc2)CC1 | 158 | -4.9% (inactive) | 16.9% (inactive) | 72.9% | 2.9% (inactive) | 80.4% | -0.577 (inactive) | -4.5e-05 (inactive) | 0.00543 (inactive) | 19.3% (inactive) | 24.8% (inactive) |
| O=[n+]1cc(-c2ccc(F)cc2)n([O-])c2c1CCC2 | 391 | 6.5% (inactive) | 8.8% (inactive) | 103% | -70% (inactive) | 108% | -0.587 (inactive) | 3.3e-05 (inactive) | 0.00589 (inactive) | 5.02% (inactive) | 15.4% (inactive) |
| COc1ccc(C2/C(=C(/O)c3ccccc3)C(=O)C(=O)N2C)cc1 (centres undefined) | 424 | -0.5% (inactive) | 7.8% (inactive) | 106% | -25.9% (inactive) | 110% | -0.369 (inactive) | 4.1e-06 (inactive) | 0.00577 (inactive) | 14.9% (inactive) | 37.5% (inactive) |
| COc1ccc(-c2noc(COc3ccc(C)c(C)c3)n2)cc1OC | 334 | 2.7% (inactive) | 8.8% (inactive) | 97.9% | 21.9% (inactive) | 108% | -0.316 (inactive) | -6.4e-05 (inactive) | 0.00562 (inactive) | -1.39% (inactive) | 98.1% (active) |
| Cn1cnc(S(=O)(=O)Nc2ccc(C(F)(F)F)cc2)c1 | 480 | 2.2% (inactive) | -3.4% (inactive) | 117% | 14.3% (inactive) | 103% | -0.357 (inactive) | -6.4e-05 (inactive) | 0.00601 (inactive) | 2.5% (inactive) | 18% (inactive) |
| COc1ccc(-c2noc(CSc3nc(N)c(-c4ccccc4)c(=O)[nH]3)n2)cc1OC | 338 | 5.8% (inactive) | -0.8% (inactive) | 97.1% | -12.1% (inactive) | 122% | -0.441 (inactive) | 2.8e-05 (inactive) | 0.00653 (inactive) | 12% (inactive) | 15.6% (inactive) |
| COc1cccc(-n2c(SCC(=O)N3CCCC3)nc3c([nH]c4ccccc43)c2=O)c1 | 493 | -5.9% (inactive) | 0.6% (inactive) | 75.6% | 5.4% (inactive) | 91.8% | -0.544 (inactive) | -1.5e-05 (inactive) | 0.00652 (inactive) | -9.13% (inactive) | 55.5% (active) |
| Cc1cc(C)cc(N(CC(=O)NC2CCC(C)CC2)S(=O)(=O)c2c(C)noc2C)c1 (centres undefined) | 753 | -6.3% (inactive) | 12.1% (inactive) | 114% | -27.2% (inactive) | 115% | -0.622 (inactive) | -3e-05 (inactive) | 0.00687 (inactive) | 7.51% (inactive) | 32.5% (inactive) |
| COc1cc(OC)cc(OCC(O)Cn2cnc(-c3ccccc3)c2)c1 (centres undefined) | 586 | 6% (inactive) | -5.4% (inactive) | 92.1% | 11.1% (inactive) | 94.7% | -0.469 (inactive) | -4e-05 (inactive) | 0.00517 (inactive) | 17.6% (inactive) | 31.3% (inactive) |
| CCOc1ccc(NC(=O)CSc2nc3cccnc3n2CC)cc1 | 579 | -15.8% (inactive) | -26.9% (inactive) | 92.3% | -54.8% (inactive) | 102% | -0.487 (inactive) | -2.4e-05 (inactive) | 0.00547 (inactive) | 12.5% (inactive) | 25.8% (inactive) |
| O=C1c2ccccc2C(Nc2cccnc2)N1Cc1ccccc1Cl (centres undefined) | 674 | -14.6% (inactive) | -13.6% (inactive) | 105% | -37.8% (inactive) | 109% | -0.422 (inactive) | -4.2e-05 (inactive) | 0.00424 (inactive) | 3.6% (inactive) | 18.3% (inactive) |
| COC(=O)c1[nH]c2ccc(F)cc2c1NS(=O)(=O)c1ccc(OC)cc1OC | 682 | -11% (inactive) | -3.2% (inactive) | 106% | -80.2% (inactive) | 152% | -0.598 (inactive) | -5.6e-05 (inactive) | 0.00552 (inactive) | 16.7% (inactive) | 45.4% (inactive) |
| CCCCc1cc(=O)oc2cc(OCC(=O)N(CC)CC)c(Cl)cc12 | 586 | 0% (inactive) | -3.9% (inactive) | 102% | -56.9% (inactive) | 123% | -0.596 (inactive) | 7.2e-08 (inactive) | 0.00654 (inactive) | 12.5% (inactive) | 30.7% (inactive) |
| Cc1cc(N2CCOCC2)nc2ccc(NC(=O)C3CCC(C)CC3)cc12 (centres undefined) | 434 | -2.7% (inactive) | -22.1% (inactive) | 127% | -132% (inactive) | 123% | -0.549 (inactive) | 1.5e-05 (inactive) | 0.00409 (inactive) | -9.82% (inactive) | -31.3% (inactive) |
